Compound activity as filed in PubChem.
ClpP mod – qHTS Assay for Activators of ClpP; AID 651965, 2013; purified B. subtilis ClpP, FRET peptide cleavage, 20 min; hit rate 1.9% among 340,000; Potency, µM (doses to about 57.5 µM); active = well fitted falling curve with a large enough effect; inconclusive = small, poorly fitted or top-dose-only effect; inactive = no such curve, though single readings can be large or run the other way; also: the source files actives as falling curves though it sought activators and does not explain the sign; nearly all actives have a fitted effect of over 65% in size
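Buffer: 100 mM Tris/HCl pH8, 100 mM KCl, 0.05% low protease BSA, 2.5% glycerol, 0.01% Tween-20. ClpP 10 microg/mL final; 20 min RT; delta FRET normalized to ADEP and DMSO controls.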
HEK293 tox – qHTS of GLP-1 Receptor Inverse Agonists: Cytotox Screen | hit rate 0.13% among 410,000 | AID 624418, 2012 | Potency, µM (highest dose often 38.3 µM), most hits filed as inhibitors | HEK293 cAMP-luciferase reporter cells, luminescence, 24 h;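 also: loss of luciferase light is scored as toxicity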
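A 23 nL compound transfer followed 12 hours of cell culture at 37 deg C; exposure then lasted 24 hr. Luciferase assay detection reagent was dispensed and plates read for luminescence after a 12 min room-temperature wait.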
GLP1R inv ag – qHTS of GLP-1 Receptor Inverse Agonists (Inhibition Mode); Glucagon-like peptide 1 receptor (Homo sapiens), P43220; HEK293 GLP-1R CRE-luciferase, luminescence, 24 h; GLP-1R form is constitutively active; Potency, µM (doses to about 38.3 µM), hits mostly inhibitors; hit rate 1.6% among 410,000; also: nearly all actives have a fitted effect of over 55% in size
Target sequence (P43220 whole entry, looked up): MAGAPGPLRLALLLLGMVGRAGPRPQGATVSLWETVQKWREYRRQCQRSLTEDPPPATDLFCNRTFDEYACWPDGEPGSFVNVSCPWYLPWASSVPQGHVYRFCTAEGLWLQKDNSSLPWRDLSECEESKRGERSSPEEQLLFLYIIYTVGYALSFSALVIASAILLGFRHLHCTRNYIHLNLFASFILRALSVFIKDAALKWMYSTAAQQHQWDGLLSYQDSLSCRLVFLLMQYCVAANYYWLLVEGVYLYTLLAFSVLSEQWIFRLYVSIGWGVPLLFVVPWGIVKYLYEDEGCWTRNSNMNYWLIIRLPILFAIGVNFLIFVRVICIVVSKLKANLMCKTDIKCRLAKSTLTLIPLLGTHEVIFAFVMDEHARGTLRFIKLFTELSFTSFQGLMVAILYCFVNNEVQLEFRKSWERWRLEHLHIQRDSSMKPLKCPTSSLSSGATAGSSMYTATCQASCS
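Inverse agonists were sought by their lowering of basal cAMP reporter luciferase output in HEK293 cells stably carrying constitutively active human GLP-1R, after 24 h compound treatment.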
GLP1R ag – qHTS of GLP-1 Receptor Agonists | HEK293 GLP-1R CRE-luciferase, luminescence, 4-6 h; cells express a hypersensitive GLP-1R form | AID 624172, 2012 | Potency, µM (doses to about 45.6 µM), actives largely listed as activators | Glucagon-like peptide 1 receptor (Homo sapiens), P43220 | hit rate 0.007% among 380,000
DRD3 antagonist – qHTS of D3 Dopamine Receptor Antagonist: qHTS | D(3) dopamine receptor (Homo sapiens), P35462 | D3R cells, DiscoveRx beta-arrestin luminescence, antagonist mode; active compounds read low | max response, negative = inhibition, % | hit rate 2.5% among 360,000 | AID 652054, 2013; in the data active = max response below about -50%; inconclusive = no clear call, values can overlap the other calls
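Cells expressing the human receptor were seeded at 1500 cells/well, incubated overnight at 37 degrees C in 5% CO2, then exposed to library compounds with dopamine controls for 90 minutes at 37 degrees C before luminescent detection.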
DRD3 agonist – qHTS of D3 Dopamine Receptor Agonist: qHTS | max activation, % | D3R DiscoveRx beta-arrestin cells, luminescence, 90 min | AID 652048, 2013 | hit rate 0.58% among 410,000; in the data active = max activation above about 30%
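Cells at 1500/well, incubated overnight, then treated with pinned compounds (dopamine as control) for 90 min at 37 degrees C. DiscoveRx reagent added for 30 - 60 minutes at room temperature; luminescence read.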
Each line names hits and unclear results; the compound was inactive in the other large screens; ! = not confirmed by another sample. Only some compounds are listed: those with a hit (about 5.7% of all), similar ones and a draw of the others. Unless noted, calls follow the shape of the dose curve; as a rule, active = well fitted curve in the direction sought with a large enough effect; inconclusive = small, poorly fitted or top-dose-only effect, or another doubt; inactive = no such curve, though single readings can be large; an effect the other way counts as inactive or inconclusive.

CCOC(=O)c1c(C)[nH]c(C)c1C(=O)CSc1nc2ccccc2c(=O)n1-c1ccc(F)cc1	GLP1R ag inconclusive (no result: ClpP mod)
COC(=O)c1cc(O)cc(OC)c1Oc1cc(C)cc(O)c1C(=O)O	GLP1R inv ag 8.9µM, DRD3 antagonist inconclusive
CCN(CC)CCNC(=O)c1ccccc1N	ClpP mod 10µM
CCCc1[nH]nc2c1C(c1ccc(OCCN3CCOCC3)c(OC)c1)C(C#N)=C(N)O2 (configuration not stated)	DRD3 antagonist -64
CCN(CC(=O)Nc1ccccc1OC)C(=O)CN1C(=O)NC(C)(c2ccc3ccccc3c2)C1=O (configuration not stated)	none
CN(Cc1ccccc1)C(=O)c1c[nH]c2ccc(S(=O)(=O)N3CCOCC3)cc2c1=O	ClpP mod 32µM
CCn1c(C)c(C)c2cc(C(=O)NCCCN3CCCCCC3)ccc21	GLP1R inv ag inconclusive
Cc1ccc(Cn2c(CN3CCC(C(=O)NCCc4ccccc4)CC3)cc3ccccc32)cc1	HEK293 tox inconclusive, GLP1R inv ag inconclusive (no result: GLP1R ag, DRD3 antagonist)
C=CCSC1=Nc2cc(OC)c(OC)cc2C2=NC(=O)CN12	none
Cc1ccc(C)c(S(=O)(=O)N2CCN(C(=O)CCC(=O)NCc3ccc(Cl)cc3)CC2)c1	GLP1R inv ag inconclusive
CCCCC1=CC2=CC(=O)C(C)(OC(=O)CC)C(=O)C2=CN1c1cccc(C#N)c1 (configuration not stated)	DRD3 agonist 32
O=C(Cn1cc(COc2ccccc2[N+](=O)[O-])nn1)c1ccc(O)cc1	DRD3 agonist 37
CC1CCC(NC(=O)c2ccc(CS(=O)(=O)c3ccc(Cl)cc3)o2)CC1 (configuration not stated)	GLP1R inv ag inconclusive (no result: GLP1R ag, DRD3 antagonist)
CCn1c(N2CCN(S(=O)(=O)c3ccccc3C(F)(F)F)CC2)nc2ccccc21	GLP1R inv ag inconclusive, DRD3 agonist 32
CS/C(N)=N/N=C/c1cc(C)ccc1O	HEK293 tox inconclusive, GLP1R inv ag inconclusive
N#CC1=C(N)OC2=C(C(=O)CC(c3ccco3)C2)C1c1ccc(OCc2c(F)cccc2Cl)cc1 (configuration not stated)	GLP1R inv ag 10µM
Cc1cccc(NC(=O)c2cn(-c3ccccc3)nc2-c2ccccc2)c1C	GLP1R inv ag 4.47µM (no result: GLP1R ag, DRD3 antagonist)
Cc1ccc(C(=O)c2oc3ccccc3c2NC(=O)c2cc(-c3ccccc3)on2)cc1F	none (no result: GLP1R ag, DRD3 antagonist)
CCN1C(=O)[C@H]2[C@@H](c3ccc(-c4ccccc4)c(OC)c3)N[C@@](CC(C)C)(C(=O)OC)[C@H]2C1=O	GLP1R inv ag inconclusive, DRD3 antagonist -51
COCCNc1nc(NCCCN2CCCC2=O)c2sccc2n1	none
O=C(CN1c2ccccc2Sc2ccccc21)N/N=C/c1ccc(Cl)cc1	GLP1R inv ag 3.2µM (no result: ClpP mod)
Cc1cc(C)cc(-n2ccnc2SCC(=O)O)c1	ClpP mod 28µM
CC1CCN(CCCCOc2ccccc2Br)CC1	DRD3 antagonist -54
COc1ccc(C(=O)N2CCC(c3ccncc3)CC2)cc1OC	none (no result: GLP1R ag, DRD3 antagonist)
Cc1ccc(CCNC(=O)C2CC(=O)N(CCc3ccc(C)cc3)C2)cc1 (configuration not stated)	none (no result: GLP1R ag, DRD3 antagonist)
COc1ccc(CN2CCN(c3ccccc3OC)CC2)c(OC)c1	DRD3 antagonist -100.4
CCOC(=O)c1c(-c2ccccc2)oc2ccc(OCC)cc12	GLP1R inv ag 10µM (no result: ClpP mod)
O=S1(=O)NC2CCCCCN2c2ccc(F)cc21 (configuration not stated)	ClpP mod 28.2µM
Cc1ccc(-n2c(=O)c3sc4ccccc4c3n(CC(=O)NC3CCCC3)c2=O)cc1C	none (no result: DRD3 antagonist)
COc1ccc2oc(C(=O)OCC(=O)NC3CCCC3)c(C)c2c1	none
